Most compounds without a hit are left out; they make up all but 2.1% or so of the library.
Abeta rescue: compounds reversing amyloid beta toxicity in yeast; Potency, µM (titrated, usually from 46.1 µM), usual class: activators; hit rate 0.063% among 410,000; yeast expressing A-beta42, growth rescue, OD600, 48 h; response scale: 0% DMSO, 100% iron-clioquinol control; also: nearly all actives have a fitted effect of over 55% in size
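Yeast growth medium received pinned compounds, then yeast cells expressing toxic A-beta were added; plates incubated at 30 C for 48 hr. Growth read as absorbance at 600 nm, normalized to DMSO and equimolar FeCl3 plus clioquinol controls.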
aSyn yeast inh: alpha-synuclein toxicity inhibition in yeast. Potency, µM (top dose mostly 46.1 µM), for inactives: at the top dose growth rescue (activation), usual class: activators. Yeast expressing alpha-synuclein, growth rescue, BacTiter-Glo, 24 h. hit rate 0.14% among 370,000; also: % of control where 0% means no effect; nearly all actives have a fitted effect of over 65% in size
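Screening used galactose-induced yeast with toxic alpha-synuclein levels, exposed to compound for 24 hr at 30 deg C. Cell growth, read with BacTiter-Glo luminescence, gave the measured signal.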
FUS suppressor: rescues growth of FUS-expressing yeast. S. cerevisiae FUS-expressing, growth rescue, OD600, 24 h. AID 1347120. Potency, µM (titrated, usually from 76.6 µM), hits mostly activators. hit rate 0.24% among 390,000;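 also: plate controls were DMSO vehicle for no effect and reference control for full effect; nearly all actives have a fitted effect of over 55% in size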
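Restored growth of FUS-toxic S. cerevisiae, read as 600 nm absorbance after 24 h at 30C in galactose medium (starting OD 0.005). Controls CP55940 and DMSO.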
TDP43 rescue: inhibitors of TDP-43 toxicity in yeast | TDP-43 expressing yeast growth rescue, BacTiter-Glo, 24 h | Potency, µM (top dose mostly 46.1 µM), without a hit: at the highest dose growth rescue (activation), most hits filed as activators | hit rate 1.8% among 410,000 | AID 652104; also: % of control where 0% means no effect; nearly all actives have a fitted effect of over 50% in size
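Yeast cells expressing TDP-43 under galactose induction are exposed to compounds for 24 hr at 30 deg C. BacTiter-Glo luminescence measures growth, so protective compounds score as activators.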
Active calls of the source: *; i = inactive; ? = inconclusive; . = no result shown. Calls follow the shape of the dose curve; as a rule, active = well fitted curve in the direction sought with a large enough effect; inconclusive = small, poorly fitted or top-dose-only effect, or another doubt; inactive = no such curve, though single readings can be large; an effect the other way counts as inactive or inconclusive. Potency is read from the fitted curve at half-maximal effect.

SMILES	Abeta rescue	aSyn yeast inh	FUS suppressor	TDP43 rescue
Cc1ccc2nc(NC(=O)CSc3nccn3Cc3ccc(Cl)cc3)sc2c1	i	.	i	11.2µM*
Cc1ccc(Cl)cc1NC(=O)/C(C#N)=C/c1c(C)n(Cc2ccccc2)c2ccccc12	i	.	i	18.2%
COc1ccc2[nH]c(C(=O)N3CCN(c4ccccc4F)CC3)c(C)c2c1	i	0.9%	i	15.8µM*
O=C(c1ccc(COc2c(F)c(F)c(F)c(F)c2F)o1)N1CCOCC1	i	0.9%	i	29.1%
Cc1cccc(-c2noc(CNC(=O)c3ccc(C)cc3C)n2)c1	i	.	i	2.4%
Cc1nc(N)sc1-c1csc(Nc2ccc(Cl)cn2)n1	i	-0.4%	?	-10.5%
CC(O/N=C(\N)c1ccccc1)C(=O)Nc1cccc(C(F)(F)F)c1 (stereo unspecified)	i	-8.3%	i	12.6µM*
O=C(NC1CC1)C1Nc2ccc(OC(F)(F)F)cc2C2C=CCC12 (stereo unspecified)	i	-7.4%	i	4.6%
COCCN=c1scc(-c2cc(OC)ccc2OC)n1/N=C/c1c[nH]c2ccccc12	i	?	i	22.4µM*
CCCCCCC(=O)OCC(=O)c1ccc2c(c1)NC(=O)CO2	i	8.4%	i	15.8µM*
CCc1ccc(-c2c(C)sc(NC(C)=O)c2C(N)=O)cc1	i	0.6%	i	15.8µM*
CCOC(=O)/C(=C\c1cccnc1)C(=O)c1cc(C(C)=O)c(Nc2ccccc2)s1	i	-20.9%	.	3.16µM*
Cc1noc(C)c1NC(=O)N(C)C[C@H]1OCc2cn(nn2)CCCC(=O)N([C@@H](C)CO)C[C@@H]1C	i	-0.3%	i	0.0%
O=c1c2ccccc2nc(/C=C/c2ccc(Cl)cc2)n1CCO	i	5.1%	i	11.2µM*
COc1cccc2c1C(=N)c1c(O)c3c(c(O)c1C2=O)CC(O)(C(C)=O)CC3OC1CC(N)C(O)C(C)O1 (stereo unspecified)	i	-39.3%	.	-63.2%
CSc1nnc(-c2cc3c(s2)-c2ccccc2CC3)o1	i	-4.1%	i	11.1%
CCN(CC)CCN1C(=O)C(=O)/C(=C(/O)c2c(C)[nH]c(C(=O)OC)c2C)C1c1ccc(OC)cc1 (stereo unspecified)	i	1.9%	i	-0.4%
Cc1c(C(=O)NCc2ccccc2Cl)sc2nc3n(c(=O)c12)CCC3	i	.	i	17.8µM*
O=C(CSc1nnc(-c2ccco2)c(-c2ccco2)n1)Nc1ccccc1	i	-1.4%	22.4µM*	9.2%
CCC1CN(C(=O)N2CCC(C(=O)N3CCN(c4cccc(C)c4C)CC3)CC2)c2ccccc2O1 (stereo unspecified)	i	.	?	-24.3%
CCOc1ccccc1NC(=O)CSc1nc(=O)n(CCCN2CCOCC2)c2c1CCC2	i	-1.4%	i	-15.7%
COc1ccc(CCNC(=S)NC(=O)c2cccc([N+](=O)[O-])c2)cc1OC	i	-1.5%	.	12.6µM*
O=C(NC1CCCC1)c1cc2c(ccc3ccccc32)o1	i	-2.6%	.	11.2%
Cc1ccc(N2CCN(C(=O)C3CCCN(c4ncnc5c4nc4n5CCCCC4)C3)CC2)c(C)c1 (stereo unspecified)	.	2.2%	i	9.6%
Cc1cccn2c(=O)c(C(=O)N3CCN(c4ccc(Cl)cc4)CC3)cnc12	i	.	i	9.8%
SMILES	Abeta rescue	aSyn yeast inh	FUS suppressor	TDP43 rescue
Cc1ccc(S(=O)(=O)N2C[C@@]3(O)Cn4c(=O)ccc(=O)n4C[C@@]3(OC(=O)NCC3CCCCC3)C2)cc1	i	-0.4%	i	-30.7%
CN(C)CCNC(=O)Cn1nc(-c2ccc(Cl)cc2)ccc1=O	i	3.4%	i	18.3%
COc1ccc(NC(=O)c2sc3nc4n(c(=O)c3c2C)CCC4)c(OC)c1	i	.	i	19.9%
O=S(=O)(NCCc1ccccc1)c1cnc(Cl)c(Br)c1	i	13.0%	.	11.2µM*
Fc1cccc(Cl)c1C1SCc2nc3ccccc3n21 (stereo unspecified)	i	6.2%	i	12.6µM*
COCCNc1cc(C)nc2ccccc12	i	0.9%	i	-2.3%
CCCN1C(=O)/C(=C/c2ccc(OCC(=O)OCC)cc2)NC1=S	i	0.0%	22.4µM*	-10.0%
O=C(CCN1C(=O)/C(=C/c2ccc(Cl)cc2)SC1=S)NCCCn1ccnc1	i	2.9%	i	4.0%
COc1ccc(CNC(=O)c2ccc(S(=O)(=O)N3CCOCC3)cc2)cc1	i	-5.7%	i	-19.1%
CCn1nc(C)c(/C=N/NC(=O)c2ccc3c(c2)c(C)c(C)n3Cc2ccccc2)c1C	i	2.3%	11.2µM*	4.9%
O=S(=O)(c1ccccc1)N1CCN(c2ncccn2)CC1	i	4.3%	i	0.0%
CC(=O)Nc1ccc(NS(=O)(=O)c2cccc3ccccc23)cc1	i	2.7%	i	2.3%
CC(C)CN1C(=O)/C(=C/c2cccs2)NC1=S	i	-22.6%	i	25.1µM*
O=S1(=O)CC(c2ccccc2)=NN=C(c2ccccc2)C1	i	0.6%	i	18.9%
COc1ccc(OC)c(NC(=O)c2ccc(Cl)cc2)c1	i	-1.0%	i	-13.2%
COC(=O)c1ccc2nc(-c3cccc(Cl)c3)c(Cc3ccccc3OC)n2c1	i	-0.9%	i	35.5µM*
COc1cccc(Nc2nc(C(N)CCc3ccccc3)cs2)n1 (stereo unspecified)	i	-28.7%	i	5.5%
CCOC(=O)/C(=N\Nc1ccccc1)c1csc(Nc2ccc(C)cc2)n1	i	-0.5%	i	-20.1%
O=C(Nc1ccc(S(=O)(=O)Nc2ncccn2)cc1)c1nn(Cc2ccccc2)c(=O)c2ccccc12	i	-1.6%	i	0.5%
COc1ccccc1C/C(N)=N/OC(=O)COc1cccc2ccccc12	i	9.4%	i	-0.1%
C=CCn1c(O)c(N=NC(=S)Nc2cccc(C)c2)c2ccccc21	?	?	.	11.2µM*
Cc1ccccc1C(C(=O)NC1CCCC1)N(C(=O)Cc1cccs1)c1ccc2c(c1)OCCO2 (stereo unspecified)	i	-1.3%	i	-15.7%
O=C(COc1ccccc1)N(Cc1cccnc1)c1nc2ccc(Cl)cc2s1	i	.	i	15.8µM*
Cc1ccc(CNC(=O)c2ccc(CSCc3cccc(C)c3)o2)cc1	i	?	i	35.5µM*

Screening results (PubChem)
